Assay results: ChEMBL document CHEMBL3988442, “University of Dundee, Small-Polar-MMV Screening Library” (2021)
The campaign covered roughly 48,000 compounds. About 13,000 (27%) showed an effect of 50% or more. The list shows a part of the results.

What follows are molecules tested on Wolbachia pipientis (assay: Anti-Wolbachia Cell-Based Screen). Conditions: 5 µM.
Type: functional
Parameters: scale not given: in the data most compounds retested in dose-response had high values

Row | SMILES | Percent Effect
1 | CSCC(=O)N1CCC(Oc2cccc(C)c2)CC1 | 1.414%
2 | NC(=O)N1CCCC(c2nc(-c3cccnn3)no2)C1 (stereo unspecified) | -17.63%
3 | O=c1c2ccc(Cl)cc2ncn1CCCN1CCCCC1CO (stereo unspecified) | 62.54%
4 | Cc1cnc(N2CCO[C@@H]3CC(COCc4cccnc4)C[C@H]32)nc1.O=C(O)C(F)(F)F.O=C(O)C(F)(F)F (stereo partly specified) | 79.55%
5 | c1ccc(Cc2nc(CNC3CCC4(CCNCC4)CC3)no2)cc1 | 94.06%
6 | CNC(=O)C1CN(c2ncccn2)CCN1Cc1ccccc1 (stereo unspecified) | 91.24%
7 | CC1CCCN(C(=O)c2ncncc2Cl)C1 (stereo unspecified) | -8.48%
8 | Cc1cc(C)c2c(c1)NC(=O)C2CC(=O)O (stereo unspecified) | 18.62%
9 | Cc1cc(CN(C)Cc2csc(-c3ccc(C(C)C)cc3)n2)no1 | -4.334%
10 | CN1CCN(C)c2cc(NC(=O)c3cc[nH]n3)ccc2C1 | 95.27%
11 | COCCn1ccnc1CN(Cc1ccccn1)CC(C)C | -12.4%
12 | Cc1ncsc1CN1CC[C@H]2OCC[C@@]2(C(=O)NC(C)C)C1.O=C(O)C(F)(F)F | 3.331%
13 | O=C(NCCc1nnc2n1CCC2)NCC1(c2ccccc2F)CC1 | 109%
14 | Cc1nn(C)c(N(C)C)c1CNC(C)COc1ccc(F)cc1 (stereo unspecified) | 102.4%
15 | O=C(CCn1cnnn1)N1CCCC(CO)(CCc2ccccc2)C1 (stereo unspecified) | -14.03%
16 | Cc1nn(C)c(C)c1C1CCCN1c1ncnc2[nH]ccc12 (stereo unspecified) | 1.551%
17 | CC(=O)NC(C)C(=O)Nc1ccc(OCc2cccc(F)c2)cc1C (stereo unspecified) | -4.537%
18 | O=C(O)C(F)(F)F.O=C(O)C(F)(F)F.O=C(O)C(F)(F)F.c1ccc(COC[C@H]2CC[C@H]3[C@H](CCN3Cc3cccnc3)O2)nc1 | -5.696%
19 | CCn1nc2c(cc1=O)CN(Cc1nc(N)c3ccccc3n1)CC2 | 12.33%
20 | CCN(CC)c1ccc(CNC(=O)C2(C)CCOCC2)cc1F | 25.87%
21 | CCn1c(C2CCCN(Cc3ccnc4ccccc34)C2)nn(C)c1=O (stereo unspecified) | 0.7157%
22 | Cc1csc(CN2CC[C@H]3C(=O)N(c4cccnc4)CCO[C@H]3C2)n1 | 6.542%
23 | O=C1CC2(CCN(S(=O)(=O)C3CC3)C2)CN1c1cncnc1 (stereo unspecified) | 7.231%

Row | SMILES | Percent Effect
24 | Cc1nccn1-c1ccc(CNS(=O)(=O)N2CCCCC2C)cn1 (stereo unspecified) | 6.496%
25 | COc1cccc(CNC(CN2CCN(C)CC2)c2ccccc2)c1 (stereo unspecified) | -4.654%
26 | Cc1noc(C)c1CN1CCCC1c1nnc2ccccn12 (stereo unspecified) | 107.8%
27 | Cc1cnn(C2CCCN(C(=O)Cc3cn4ccccc4n3)C2)c1 (stereo unspecified) | 14.59%
28 | Cc1nc(CCNC(=O)NC2CCN(c3ncccn3)CC2)cs1 | 9.255%
29 | CCn1cc(-c2cc(C(F)F)n3nc(CCC(=O)O)nc3n2)cn1 | 98.47%
30 | CCc1nc(CN2CCN(C(=O)c3cc(C)no3)CC2)cs1 | 6.247%
31 | Cc1n[nH]cc1CNCC1(c2ccccc2Cl)CCOCC1 | 10.52%
32 | CS(=O)(=O)CCOCCNc1ccc(C#N)cc1F | -9.887%
33 | Cc1c(Br)cccc1CNC1(CCO)CCOCC1 | -8.762%
34 | NC1CCCCN(Cc2ccccc2CS(=O)(=O)c2ccccc2)C1 (stereo unspecified) | -12.21%
35 | Cc1ccc(NC(=O)[C@H]2C[C@H](C(=O)O)CN(CC(C)C)C2)cn1 | 103.8%
36 | Cc1ccc(OCCN(C)Cc2nccn2C)c(C)c1 | 1.849%
37 | Cc1nc(-c2ccc(Cl)cc2)n(CC(=O)NC(C)C)c(=O)c1CCO | 129.7%
38 | Cc1cccc(C(=O)N2CCCN(CCCSCC#N)CC2)c1 | 95.07%
39 | O=C(Cc1ccccn1)N1CCC2(CC1)CN(c1ncccn1)CCO2.O=C(O)C(F)(F)F.O=C(O)C(F)(F)F | 8.931%
40 | CC(=O)c1cc(CN2C[C@@H](N(C)C)[C@H](C(C)C)C2)cs1 | 13.8%
41 | O=C(O)C(c1ccc2c(c1)OCO2)N1CCCCCC1 (stereo unspecified) | 23.77%
42 | O=C(O)c1cccnc1CN1CCCCC1CCc1cccc(O)c1 (stereo unspecified) | 117.3%
43 | Cc1cc(F)ccc1S(=O)(=O)NCc1[nH]ncc1Br | 19.22%
44 | COCCN1CCc2cc(C(=O)N(C)C)c(NC(C)C)nc2CC1.O=C(O)C(F)(F)F.O=C(O)C(F)(F)F | 7.689%
45 | C[C@@H]1CN(S(=O)(=O)c2ccc(F)cc2Cl)C[C@]1(C)O | 2.252%
46 | CC1(C)CNC(=O)CN(C(=O)Cc2ccccc2)C1 | 98.91%

Row | SMILES | Percent Effect
47 | O=C1CCCCN1CCC(=O)N1CCCCC1c1ccc(F)cc1 (stereo unspecified) | -7.872%
48 | O=C(CCC1CC1)N1CCC(n2cc(C3(O)CCCC3)nn2)CC1 | -0.3223%
49 | CC(=O)NCC(=O)N1CCc2nc(C)nc(C)c2CC1 | -10.4%
50 | Cc1ccccc1CN(C)C(=O)CN1CCCCC1Cn1cncn1 (stereo unspecified) | 13%
51 | Cc1n[nH]c(C)c1CC(=O)N1CC[C@@](C)(O)[C@H](Oc2ccccc2)C1 | 132.6%
52 | CCn1nc2c(cc1=O)CN(Cc1nc(CCOC)no1)CC2 | -7.437%
53 | CC(C)(C)c1ncc2c(n1)CN(C(=O)c1ccc(-n3cnnn3)cc1)C2 | -15.52%
54 | CCc1cc(O)nc(C2CCCN2C(=O)c2cc(CC)on2)n1 (stereo unspecified) | 115.4%
55 | COC(=O)CCN1CCC(C(=O)c2cc(F)ccc2F)CC1 | -15.76%
56 | CC(C(=O)N1CCC(Nc2cccnn2)CC1)n1cccn1 (stereo unspecified) | 60.47%
57 | Cc1cc(CNC(=O)c2cc(NC(=O)C(C)C)ccc2Cl)no1 | 18.73%
58 | CC(NC(N)=O)C(=O)N(C)Cc1cccc(C(F)(F)F)c1 (stereo unspecified) | -8.418%
59 | CS(=O)(=O)NC[C@@H]1OC[C@H]2CN(C(=O)c3ccccn3)CC[C@H]21.O=C(O)C(F)(F)F | -10.63%
60 | O=C(NCC1CCN(Cc2ccsc2)CC1)NC1CC1 | 4.525%
61 | CCC[C@H]1CN(Cc2cc(C)no2)C[C@@H]1NC(=O)C1(COC)CCC1 | -6.466%
62 | CC(C)N(C)CCCNC(=O)c1cnn(C(C)(C)C)c1C(F)(F)F | 5.452%
63 | COc1cc(C(=O)N2CCC(Nc3cccnc3)CC2)ccc1C | 66.95%
64 | NC(=O)CC1CCN(c2ncnc3cccc(F)c23)CC1 | 0.8232%
65 | O=C(Cc1ccc(F)cc1)NCCNc1cc(N2CCCC2)cnn1 | 105.1%
66 | CNC(=O)CN1CCOCC2(C1)CN(Cc1csnn1)CCO2 (stereo unspecified) | -63.88%
67 | COc1cc(Br)cc(CNC2CCCNC2=O)c1O (stereo unspecified) | -10.61%
68 | COC(=O)N1CCCCC1C(=O)N1CCN(c2ncccc2C)CC1 (stereo unspecified) | -6.544%
69 | Cn1c(=O)[nH]c(=O)n2c(CC(=O)Nc3ccccc3)cnc12 | 114.1%

Row | SMILES | Percent Effect
70 | Cc1nn(C)c(C)c1C1CCCN1C(=O)CCCNc1ncccn1 (stereo unspecified) | 79.99%
71 | Cc1c(F)cccc1S(=O)(=O)NC(C)(C)CN.Cl | -6.464%
72 | CCS(=O)(=O)N1CCc2cc(C(=O)N(C)C)c(NCC3CC3)nc2CC1 | 112.1%
73 | Cn1cc(CN2CCc3ncn(C)c3C2COCc2cccnc2)cn1 (stereo unspecified) | -2.593%
74 | COc1ccc(CCNC2CCCN(c3ccc(C)nn3)C2)cc1 (stereo unspecified) | -3.788%
75 | CN1CCOC(CN(C(=O)CCCn2cccn2)c2nccs2)C1 (stereo unspecified) | 81.94%
76 | CC(C)NC(=O)N1CC(=O)c2sc(Nc3ccc(C#N)cc3)nc2C1 | 104.4%
77 | COc1cccc(OCC2CCCN(C3CCN(C(C)=O)CC3)C2)c1 (stereo unspecified) | -9.945%
78 | CN(C)C(=O)CN1CCC2(CCN(Cc3nccs3)CC2)C1=O.O=C(O)C(F)(F)F | -19.71%
79 | COC(=O)c1ccc(C(=O)NCc2ccc(Br)cc2)cn1 | 0.8592%
80 | CCn1c(N)nc2cc(C(=O)N3CCCN(C)CC3)cnc21 | -5.515%
81 | CCn1ccnc1CN1CCN(c2nccc(OC)n2)CC1C (stereo unspecified) | -24.68%
82 | CC[C@H](C)[C@H](N)C(=O)N1CC(=O)c2sc(NC3CCCCC3)nc2C1 | 89.49%
83 | CC(C)COC1CC2(CCN(C(=O)Cc3ccccn3)CC2)C1.O=C(O)C(F)(F)F | -2.519%
84 | Cc1cc(C)nc(N2CCN(C(=O)c3cc(Cl)c[nH]3)CC2)n1 | -2.597%
85 | Cc1cc(CN2CC[C@H]3C(=O)N(c4cccnc4)CCO[C@H]3C2)no1 | -10.41%
86 | Cc1cccc(OCCNC(=O)C(C)S(=O)(=O)c2ccccn2)c1 (stereo unspecified) | 5.338%
87 | Cc1ncsc1CNc1cccc(OCCN2CCCC2)c1 | 8.667%
88 | C[C@H](NC(=O)OC(C)(C)C)c1nnc(S(=O)(=O)Cc2cccc(F)c2)o1 | 143.7%
89 | O=C(Nc1ccc(CC(=O)N2CCSCC2)cc1)NC1CCCC1 | -7.412%
90 | CC(C)(O)CSCCNC(=O)c1ccc(F)cc1Cl | -9.614%
91 | CC(=O)N(CCC(=O)NC1(C#N)CCC1)Cc1ccccc1 | -20.67%
92 | Cc1nccn1-c1ccc(C(C)NCc2cccn2C)cc1 (stereo unspecified) | -7.942%

Row | SMILES | Percent Effect
93 | CCn1cc(NC(=O)NCC(O)CN2CCCCC2)cn1 (stereo unspecified) | -8.278%
94 | CN1CCn2c(-c3cnn(C)c3)cnc2C12CCN(CC1CC1)CC2.O=C(O)C(F)(F)F.O=C(O)C(F)(F)F.O=C(O)C(F)(F)F | -10.48%
95 | CC1CCN(CCNC(=O)c2cncnc2C(C)C)CC1 | -7.999%
96 | CC1CCN(C(=O)c2ccnc(-n3cncn3)c2)c2ccccc21 (stereo unspecified) | 8.063%
97 | CN(Cc1ccco1)[C@@H]1CN(Cc2cnn(C)c2)[C@@H]2CCCO[C@H]12.O=C(O)C(F)(F)F.O=C(O)C(F)(F)F | 12.06%
98 | COc1ccc(C(=O)N2C[C@@H](CN3CCCC3)[C@@H](CO)C2)c(C)c1 | 5.26%
99 | Cc1cc(C)n2c(CCCNS(=O)(=O)c3ccc(F)cc3)nnc2n1 | 115.4%
100 | Cc1c(CN2CCOCC2)c(O)n(CCO)c(=O)c1C#N | 129.2%
101 | CO[C@H]1CCN(C2CCOCC2)C[C@@H]1Cc1ccccc1.O=C(O)C(F)(F)F | -3.139%
102 | O=C(C1CCCC1)N1CC(c2nc(Cc3ccccc3)no2)C1 | 3.47%
103 | COc1cc(C)ccc1OCCC(=O)N1CCCC1Cn1cccn1 (stereo unspecified) | 6.133%
104 | Cc1ncc(-c2ccnc(N3CCC[C@@H]3CO)n2)c(-c2cccnc2)n1 | 102.7%
105 | CC(C)CN1CCS(=O)(=O)[C@@H]2CCN(S(=O)(=O)CC(C)C)CC[C@@H]21.O=C(O)C(F)(F)F | -0.8095%
106 | CS(=O)(=O)N1CCN(CC(O)COc2ccc(F)cc2)CC1 (stereo unspecified) | -6.942%
107 | COc1ccc2nnc(CCCC(=O)NCCC3=CCCCC3)n2n1 | 8.382%
108 | CC(C)c1nn(C)c(N2CCOCC2)c1CN[C@H](C)CO | -7.825%
109 | C[C@@H]1CN(C2(C(=O)N3CCOCC3)Cc3ccccc3C2)C[C@H](C)O1 | -3.118%
110 | CCN1CCN(C2CCN(Cc3nnc(C4CC4)o3)CC2)C1=O | 80.84%
111 | C=C(C)COCCNC(=O)N1CCc2c(cccc2OC)C1 | -14.6%
